Compound activity as filed in PubChem BioAssay.
POLI inh = qHTS for Inhibitors of Polymerase Iota; DNA polymerase iota (Homo sapiens), Q9UNA4; AID 588590, 2011; hit rate 1% among 390,000; Pol iota fluorescent replication assay, 10 min; Potency, µM (series often up to 115 µM), without a hit: at the top dose activity, negative = inhibition, hits mostly inhibitors
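Pol iota at 10 nM preincubated 15 min with compounds at room temperature; reaction started with fluorescent substrate, 50 nM final. Fluorescence read kinetically at 0 and 10 min; buffer-only wells as negative control.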
POLB inh = qHTS Assay for Inhibitors of DNA Polymerase Beta | P06746 | Pol beta primer extension/strand displacement, fluorescence kinetic | Potency, µM (top dose mostly 114 µM), for the others: top-dose activity change, negative = inhibition, hits mostly inhibitors | hit rate 1.3% among 340,000; further: on the % scale 0 is the no-effect control and ±100 the full control effect
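Reaction started by 50 nM substrate onto compound-treated Pol beta (10 nM, 15 min preincubation, room temperature); plates read at 0 min and 10 min. Normalized concentration-effect data fitted by four-parameter Hill equation.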
WRN helicase inh-1 = qHTS for Inhibitors of WRN Helicase | AID 651768, 2012 | Bifunctional 3'-5' exonuclease/ATP-dependent helicase WRN (Homo sapiens), Q14191 | hit rate 0.46% among 360,000 | Potency, µM (highest dose often 114 µM), for the others: top-dose activity change, negative = inhibition, usual class: inhibitors | WRN helicase unwinding, fluorescent forked duplex, kinetic; further: on the % scale 0 is the no-effect control and ±100 the full control effect; nearly all actives have a fitted effect of over 55% in size
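WRN at 20 nM final was preincubated with compound for 15 min at room temperature; reaction started with 100 nM forked duplex oligonucleotide carrying fluorophore and quencher plus 2 mM ATP (final). Unwinding followed kinetically by red fluorescence (ex 525/em 598 nm).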
Pol kappa inh-1 = qHTS for Inhibitors of Polymerase Kappa; DNA polymerase kappa (Homo sapiens), Q9UBT6; purified Pol kappa, fluorescent DNA synthesis assay, 10 min; Potency, µM (series often up to 107 µM), for the others: at the top dose activity, negative = inhibition, actives largely listed as inhibitors; hit rate 0.53% among 400,000; AID 588579, 2011; further: on the % scale 0 is the no-effect control and ±100 the full control effect
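50 nM final substrate added after 15 min RT preincubation of 10 nM Pol kappa with compound; fluorescence read at 0 and 10 min.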
Pol eta inh-1 = qHTS for Inhibitors of Polymerase Eta; DNA polymerase eta (Homo sapiens), Q9Y253; recombinant Pol eta, fluorescent DNA replication assay; Potency, µM (doses to about 114 µM), inactives show top-dose activity change, negative = inhibition, usual class: inhibitors; hit rate 1.2% among 390,000; further: on the % scale 0 is the no-effect control and ±100 the full control effect
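Fluorescent replication assay: 50 nM final substrate added after a 15 min room-temperature compound preincubation with 10 nM enzyme. Signal taken at 0 min and again at 10 min.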
L3MBTL1 inh = qHTS Assay for the Inhibitors of L3MBTL1; Lethal(3)malignant brain tumor-like protein 1 (Homo sapiens), Q9Y468; AlphaScreen L3MBTL1–H3K9me1 peptide binding; Potency, µM (series often up to 57.1 µM), without a hit: at the highest dose activity, negative = inhibition, usual class: inhibitors; hit rate 0.66% among 230,000; AID 485360, 2010; further: on the % scale 0 is the no-effect control and ±100 the full control effect; nearly all actives have a fitted effect of over 60% in size
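First, the protein-peptide complex forms for 30 min at room temperature (L3MBTL1 50 nM, biotinylated H3K9me1 peptide 75 nM). Next, compounds are pin-transferred and incubated 30 min. Finally, AlphaScreen beads are added and read after 30 min.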
TbPGK inh = qHTS for inhibitors of Phosphogylcerate Kinase: Hit Validation Screen. shares compounds with Pol kappa inh-1. TbPGK coupled GAPDH assay, Kinase-Glo luminescence. Potency, µM (series often up to 57.5 µM), for inactives: top-dose activity change, negative = inhibition, usual class: inhibitors. hit rate 79% among 500; further: on the % scale 0 is the no-effect control and ±100 the full control effect; nearly all actives have a fitted effect of over 65% in size
POLI cherry-pick = qHTS for Inhibitors of Polymerase Iota: Confirmatory Assay for Cherry-picked Compounds. shares compounds with Pol kappa inh-1. Pol iota primer extension, TAMRA/BHQ fluorescence. Potency, µM, most hits filed as inhibitors. hit rate 77% among 1,500
Pol kappa inh-2 = qHTS for Inhibitors of Polymerase Kappa: Confirmatory Assay for Cherry-picked Compounds; shares compounds with Pol eta inh-1; purified Pol-kappa, fluorescent strand-displacement substrate; Potency, µM, hits mostly inhibitors; hit rate 76% among 920
Pol eta inh-2 = qHTS for Inhibitors of Polymerase Eta: Confirmatory Assay for Cherry-picked Compounds. AID 720502, 2013. hit rate 64% among 2,600. Pol eta primer extension, TAMRA/BHQ fluorescence, 10 min. shares compounds with Pol eta inh-1. Potency, µM, hits mostly inhibitors
WRN helicase inh-2 = qHTS for Inhibitors of WRN Helicase: Confirmatory Assay for Cherry-picked Compounds; AID 720497, 2013; hit rate 63% among 610; Potency, µM (top dose mostly 57.1 µM), inactives show top-dose activity, negative = inhibition, hits mostly inhibitors; shares compounds with WRN helicase inh-1; WRN helicase DNA unwinding, fluorescence kinetic; further: nearly all actives have a fitted effect of over 65% in size
TO DNA binding = qHTS for Inhibitors of WRN Helicase: Thiazole Orange DNA Binding Counterscreen. Potency, µM (doses to about 57.1 µM), without a hit: at the highest dose activity change, negative = inhibition, actives largely listed as inhibitors. shares compounds with WRN helicase inh-1. hit rate 10% among 610. AID 720499, 2013. thiazole orange DNA binding displacement, fluorescence;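 further: drop in dye fluorescence marks compound binding to DNA; on the % scale 0 is the no-effect control and ±100 the full control effect; nearly all actives have a fitted effect of over 60% in size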
BLM helicase inh = qHTS for Inhibitors of WRN Helicase: BLM Helicase Counterscreen for WRN Inhibitors | Potency, µM (highest dose often 57.1 µM), for the others: at the highest dose activity change, negative = inhibition, actives largely listed as inhibitors | shares compounds with WRN helicase inh-1 | Recombinant BLM helicase DNA unwinding, red fluorescence | hit rate 60% among 610; further: nearly all actives have a fitted effect of over 60% in size
Numbers without * were called inactive; [ ] = another dose, or the depositor's remark. Shown are actives, neighbours in structure and some others; about 2.5% of the full set was active somewhere. The call rests on the fitted dose curve; in most records, active means well fitted curve in the direction sought with a large enough effect; inconclusive means small, poorly fitted or top-dose-only effect, or another doubt; inactive means no such curve, though single readings can be large; an effect the other way counts as inactive or inconclusive. Potency means the concentration at half of the fitted maximal effect.

Results for O=C(Nc1ccc(Cl)c(Cl)c1)Nc1cc(C(=O)NC2CC2)ccc1Cl ?
POLB inh: inconclusive; L3MBTL1 inh: -8%

How did COc1cccc2c1C(=O)c1c(O)c3c(c(O)c1C2=O)CC(O)(C(=O)CO)CC3OC1CC(N(C)C)C(O)C(C)O1 (stereo not given) do in these assays?
POLI inh: 40µM*; WRN helicase inh-1: 3µM*; Pol kappa inh-1: inconclusive; Pol eta inh-1: inconclusive; POLI cherry-pick: 2.7*; Pol kappa inh-2: 34*; Pol eta inh-2: 27*; WRN helicase inh-2: 17µM*; TO DNA binding: 171%; BLM helicase inh: 27µM*

What do the screens show for `CCN1CCCC1CNC(=O)c1cc(COc2ccc(C)c(C)c2)on1` (stereo not given)?
POLI inh: 6%; POLB inh: 21%; WRN helicase inh-1: -2%; Pol kappa inh-1: -2%; Pol eta inh-1: -12%

Results for Cc1ccccc1N=Cc1cc2c(cc1O)OC(N)=C(C#N)C2c1ccccc1 (stereo not given) ?
POLI inh: -17%; POLB inh: 31%; WRN helicase inh-1: inconclusive; Pol kappa inh-1: inconclusive; Pol eta inh-1: inconclusive; L3MBTL1 inh: 1%; WRN helicase inh-2: inconclusive; TO DNA binding: 21%; BLM helicase inh: inconclusive

Results for COc1ccc(C2Nc3ccccc3C(=O)N2Cc2ccco2)cc1COc1ccc(N)cc1 (stereo not given) ?
POLI cherry-pick: 75*; Pol eta inh-2: 85*; WRN helicase inh-2: 11µM*; TO DNA binding: inconclusive; BLM helicase inh: 3µM*

What do the screens show for `COc1ccc(NC(=O)CN2C(=O)N/C(=C\c3cccn3-c3ccc(C(=O)NC#N)cc3)C2=O)cc1`?
POLI cherry-pick: 42*; Pol kappa inh-2: 19*; Pol eta inh-2: 60*

What do the screens show for `CCOC(=O)c1cc2c(=O)n3ccccc3nc2n(Cc2ccco2)c1=NC(=O)c1ccccc1OCC`?
POLI inh: inconclusive; POLB inh: 1%; WRN helicase inh-1: -10%; Pol kappa inh-1: -4%; Pol eta inh-1: -8%

Results for CN1/C(=C\C=C2/SC(=S)N(CC(=O)O)C2=O)C(C)(C)c2ccccc21 ?
POLB inh: 40µM*; WRN helicase inh-1: 50µM*; Pol kappa inh-1: inconclusive; Pol eta inh-1: 45µM*; L3MBTL1 inh: -24%; POLI cherry-pick: 38*; Pol kappa inh-2: 34*; Pol eta inh-2: 34*; WRN helicase inh-2: 22µM*; TO DNA binding: inactive; BLM helicase inh: 22µM*

Results for CN1/C(=C\C=O)C(C)(C)c2ccccc21 ?
POLI inh: 61%; POLB inh: 5%; WRN helicase inh-1: 0%; Pol kappa inh-1: -2%; Pol eta inh-1: -4%; L3MBTL1 inh: -4%

What do the screens show for `COc1ccc(-c2cc(C(C)=O)c(C)n2CCC(=O)NC2CCCCC2)cc1`?
POLI inh: 13%; POLB inh: 2%; Pol kappa inh-1: -13%[60.1 µM]; Pol eta inh-1: 13%

How did Cc1cc(C)cc(N(C(=O)c2cc3ccccc3oc2=O)C2C=CS(=O)(=O)C2)c1 (stereo not given) do in these assays?
POLI inh: 10%; POLB inh: -5%; WRN helicase inh-1: -8%; Pol kappa inh-1: -8%; Pol eta inh-1: -6%; L3MBTL1 inh: -3%

How did COc1ccc(N=Cc2ccccc2O)cc1 do in these assays?
POLI inh: -17%; WRN helicase inh-1: 5%; Pol kappa inh-1: -7%; Pol eta inh-1: -7%

Results for O=C1NC2c3c(Cl)sc(Cl)c3C(=O)C2O1 (stereo not given) ?
POLI inh: 25µM*; WRN helicase inh-1: 2.4µM*; Pol kappa inh-1: inconclusive; Pol eta inh-1: 3.2µM*; POLI cherry-pick: 4.2*; Pol kappa inh-2: 2.7*; Pol eta inh-2: 6*; WRN helicase inh-2: 15µM*; TO DNA binding: -18%; BLM helicase inh: 1.4µM*

How did c1ccn2cc(-c3ccc4c(c3)OCCO4)nc2c1 do in these assays?
POLI inh: inconclusive; POLB inh: 5%; WRN helicase inh-1: -11%; Pol kappa inh-1: -5%; Pol eta inh-1: -8%; TbPGK inh: inconclusive

Results for O=c1c(C(c2ccc(O)cc2)c2c(O)nc3n(c2=O)CCCS3)c(O)nc2n1CCCS2 ?
POLI inh: inconclusive; POLB inh: -5%; WRN helicase inh-1: inconclusive; Pol kappa inh-1: inconclusive; Pol eta inh-1: 13µM*; L3MBTL1 inh: 0%; POLI cherry-pick: inconclusive; Pol eta inh-2: 76*; WRN helicase inh-2: inconclusive; TO DNA binding: -3%; BLM helicase inh: 19µM*
